# Residue numbers refer to the chain shown, from its start.
# Tests used:
# Test in all cases: PBM; 200 nM protein, PBS
# Settings in all cases: dsDNA, one strand shown
# PAX4 [1] = target: T1, PAX4 (Homo sapiens, UniProt O43316 9-242, R200K)
# T1 sequence: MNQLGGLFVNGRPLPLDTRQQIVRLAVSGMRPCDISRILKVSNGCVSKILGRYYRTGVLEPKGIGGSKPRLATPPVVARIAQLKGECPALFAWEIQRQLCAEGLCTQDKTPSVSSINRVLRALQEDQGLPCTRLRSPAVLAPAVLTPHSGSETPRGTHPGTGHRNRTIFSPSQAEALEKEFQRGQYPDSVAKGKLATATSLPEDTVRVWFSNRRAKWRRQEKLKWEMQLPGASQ
# PAX4 [2] = target: T2, PAX4 (Homo sapiens, UniProt O43316 9-242)
# T2 sequence: T1 sequence with K192R
# HOXB6 [3] = target: HOXB6 (Homo sapiens, UniProt P17509 132-218, K202E)
# Sequence of HOXB6 (Homo sapiens, UniProt P17509 132-218, K202E) (P17509 132-218 K202E): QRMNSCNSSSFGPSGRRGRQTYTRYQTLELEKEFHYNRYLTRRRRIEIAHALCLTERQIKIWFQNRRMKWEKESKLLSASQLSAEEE
# PAX4 [4] = target: T3, PAX4 (Homo sapiens, UniProt O43316 9-242, R200Q)
# T3 sequence: T1 sequence with K192Q
# PAX4 [5] = target: T4, PAX4 (Homo sapiens, UniProt O43316 9-242, F177V)
# T4 sequence: T1 sequence with F169V, K192R
# PAX4 [6] = target: T5, PAX4 (Homo sapiens, UniProt O43316 9-242, F177Y)
# T5 sequence: T1 sequence with F169Y, K192R
# PAX4 [7] = target: T6, PAX4 (Homo sapiens, UniProt O43316 9-242, R227W)
# T6 sequence: T1 sequence with K192R, R219W
# HOXB6 [8] = target: HOXB6 (Homo sapiens, UniProt P17509 132-218)
# Sequence of HOXB6 (Homo sapiens, UniProt P17509 132-218) (P17509 132-218): as the sequence (P17509 132-218 K202E) above, with E71K counted along it
# ALX4 [9] = target: ALX4 (Homo sapiens, UniProt Q9H161 200-286)
# Sequence of ALX4 (Homo sapiens, UniProt Q9H161 200-286) (Q9H161 200-286): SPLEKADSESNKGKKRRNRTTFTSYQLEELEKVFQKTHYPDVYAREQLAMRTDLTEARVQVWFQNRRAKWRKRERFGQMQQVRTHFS
# ALX4 [10] = target: ALX4 (Homo sapiens, UniProt Q9H161 200-286, Q225E)
# Sequence of ALX4 (Homo sapiens, UniProt Q9H161 200-286, Q225E) (Q9H161 200-286 Q225E): as the sequence (Q9H161 200-286) above, with Q26E counted along it
# PROP1 [11] = target: PROP1 (Homo sapiens, UniProt O75360 56-141)
# Sequence of PROP1 (Homo sapiens, UniProt O75360 56-141) (O75360 56-141): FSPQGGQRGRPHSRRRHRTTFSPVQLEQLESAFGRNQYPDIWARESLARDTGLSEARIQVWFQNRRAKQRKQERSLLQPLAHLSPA
# PROP1 [12] = target: PROP1 (Homo sapiens, UniProt O75360 56-141, R99H)
# Sequence of PROP1 (Homo sapiens, UniProt O75360 56-141, R99H) (O75360 56-141 R99H): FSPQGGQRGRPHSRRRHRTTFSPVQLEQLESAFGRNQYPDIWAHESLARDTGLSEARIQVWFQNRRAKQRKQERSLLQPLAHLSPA
# PROP1 [13] = target: PROP1 (Homo sapiens, UniProt O75360 56-141, F88S)
# Sequence of PROP1 (Homo sapiens, UniProt O75360 56-141, F88S) (O75360 56-141 F88S): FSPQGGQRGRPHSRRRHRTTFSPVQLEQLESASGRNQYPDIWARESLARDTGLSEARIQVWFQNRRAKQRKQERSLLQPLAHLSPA
# ALX1 [14] = target: ALX1 (Homo sapiens, UniProt Q15699 118-204, L144V)
# Sequence of ALX1 (Homo sapiens, UniProt Q15699 118-204, L144V) (Q15699 118-204 L144V): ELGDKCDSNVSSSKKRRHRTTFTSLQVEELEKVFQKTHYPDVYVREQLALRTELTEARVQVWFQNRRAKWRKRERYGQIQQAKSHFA
# ALX1 [15] = target: ALX1 (Homo sapiens, UniProt Q15699 118-204, L144R)
# Sequence of ALX1 (Homo sapiens, UniProt Q15699 118-204, L144R) (Q15699 118-204 L144R): as the sequence (Q15699 118-204 L144V) above, with V27R counted along it
# ALX1 [16] = target: ALX1 (Homo sapiens, UniProt Q15699 118-204)
# Sequence of ALX1 (Homo sapiens, UniProt Q15699 118-204) (Q15699 118-204): as the sequence (Q15699 118-204 L144V) above, with V27L counted along it
# ALX3 [17] = target: ALX3 (Homo sapiens, UniProt O95076 139-225, N203Q)
# Sequence of ALX3 (Homo sapiens, UniProt O95076 139-225, N203Q) (O95076 139-225 N203Q): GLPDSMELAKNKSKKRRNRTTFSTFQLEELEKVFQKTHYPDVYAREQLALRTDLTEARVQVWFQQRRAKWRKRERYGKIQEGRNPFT
# ALX3 [18] = target: ALX3 (Homo sapiens, UniProt O95076 139-225, N203S)
# Sequence of ALX3 (Homo sapiens, UniProt O95076 139-225, N203S) (O95076 139-225 N203S): as the sequence (O95076 139-225 N203Q) above, with Q65S counted along it
# NKX2-6 [19] = target: T7, NKX2-6 (Homo sapiens, UniProt A6NCS4 118-204)
# T7 sequence: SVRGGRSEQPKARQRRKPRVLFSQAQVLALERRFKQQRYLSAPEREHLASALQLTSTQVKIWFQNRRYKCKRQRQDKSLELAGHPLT
# NKX2-6 [20] = target: T8, NKX2-6 (Homo sapiens, UniProt A6NCS4 118-204, F151L)
# T8 sequence: T7 sequence with F34L
# HOXD13 [21] = target: HOXD13 (Homo sapiens, UniProt P35453 263-343)
# Sequence of HOXD13 (Homo sapiens, UniProt P35453 263-343) (P35453 263-343): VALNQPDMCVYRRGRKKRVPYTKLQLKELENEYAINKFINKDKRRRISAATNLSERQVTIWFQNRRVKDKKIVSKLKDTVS
# HOXD13 [22] = target: HOXD13 (Homo sapiens, UniProt P35453 263-343, T313A)
# Sequence of HOXD13 (Homo sapiens, UniProt P35453 263-343, T313A) (P35453 263-343 T313A): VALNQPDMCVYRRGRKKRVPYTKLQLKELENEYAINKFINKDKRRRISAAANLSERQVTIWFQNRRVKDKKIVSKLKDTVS
# ALX3 [23] = target: ALX3 (Homo sapiens, UniProt O95076 139-225)
# Sequence of ALX3 (Homo sapiens, UniProt O95076 139-225) (O95076 139-225): as the sequence (O95076 139-225 N203Q) above, with Q65N counted along it
# HESX1 = HESX1 (Homo sapiens, UniProt Q9UBX0 95-180, R109Q)
# Sequence of HESX1 (Q9UBX0 95-180 R109Q): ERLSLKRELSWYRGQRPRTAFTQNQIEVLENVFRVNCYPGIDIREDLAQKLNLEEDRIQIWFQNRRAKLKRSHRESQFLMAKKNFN
# ALX3 [24] = target: ALX3 (Homo sapiens, UniProt O95076 139-225, L168Q)
# Sequence of ALX3 (Homo sapiens, UniProt O95076 139-225, L168Q) (O95076 139-225 L168Q): as the sequence (O95076 139-225 N203Q) above, with L30Q, Q65N counted along it
# ALX3 [25] = target: ALX3 (Homo sapiens, UniProt O95076 139-225, L168V)
# Sequence of ALX3 (Homo sapiens, UniProt O95076 139-225, L168V) (O95076 139-225 L168V): as the sequence (O95076 139-225 N203Q) above, with L30V, Q65N counted along it
# MSX2 [26] = target: MSX2 (Homo sapiens, UniProt P35548 130-214, R199I)
# Sequence of MSX2 (Homo sapiens, UniProt P35548 130-214, R199I) (P35548 130-214 R199I): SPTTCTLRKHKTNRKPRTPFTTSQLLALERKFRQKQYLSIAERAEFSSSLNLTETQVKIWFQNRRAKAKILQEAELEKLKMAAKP
# MSX2 [27] = target: MSX2 (Homo sapiens, UniProt P35548 130-214)
# Sequence of MSX2 (Homo sapiens, UniProt P35548 130-214) (P35548 130-214): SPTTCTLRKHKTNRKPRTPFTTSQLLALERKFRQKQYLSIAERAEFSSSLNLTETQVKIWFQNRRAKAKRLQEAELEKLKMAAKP
# MSX2 [28] = target: MSX2 (Homo sapiens, UniProt P35548 130-214, F161Y)
# Sequence of MSX2 (Homo sapiens, UniProt P35548 130-214, F161Y) (P35548 130-214 F161Y): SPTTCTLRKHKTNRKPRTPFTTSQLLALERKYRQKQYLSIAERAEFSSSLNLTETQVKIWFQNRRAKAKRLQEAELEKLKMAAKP
sequence,measurement,setting,value
AGTCCGGC,binding signal,PAX4 [1],"9.22 upbm affinity estimate (log intensity, higher = more binding, comparable within an allelic series)"
same,binding signal,PAX4 [2],"9.22 upbm affinity estimate (log intensity, higher = more binding, comparable within an allelic series)"
same,binding signal,HOXB6 [3],"8.99 upbm affinity estimate (log intensity, higher = more binding, comparable within an allelic series)"
same,binding signal,PAX4 [4],"9.29 upbm affinity estimate (log intensity, higher = more binding, comparable within an allelic series)"
same,binding signal,PAX4 [5],"9.3 upbm affinity estimate (log intensity, higher = more binding, comparable within an allelic series)"
same,binding signal,PAX4 [6],"9.32 upbm affinity estimate (log intensity, higher = more binding, comparable within an allelic series)"
same,binding signal,PAX4 [7],"9.3 upbm affinity estimate (log intensity, higher = more binding, comparable within an allelic series)"
same,binding signal,HOXB6 [8],"8.89 upbm affinity estimate (log intensity, higher = more binding, comparable within an allelic series)"
CGGGCCTC,binding signal,ALX4 [9],"8.16 upbm affinity estimate (log intensity, higher = more binding, comparable within an allelic series)"
same,binding signal,ALX4 [10],"8.25 upbm affinity estimate (log intensity, higher = more binding, comparable within an allelic series)"
same,binding signal,PROP1 [11],"6.76 upbm affinity estimate (log intensity, higher = more binding, comparable within an allelic series)"
same,binding signal,PROP1 [12],"6.84 upbm affinity estimate (log intensity, higher = more binding, comparable within an allelic series)"
same,binding signal,PROP1 [13],"6.55 upbm affinity estimate (log intensity, higher = more binding, comparable within an allelic series)"
GACTGGAC,binding signal,ALX4 [9],"7.98 upbm affinity estimate (log intensity, higher = more binding, comparable within an allelic series)"
same,binding signal,ALX4 [10],"8.14 upbm affinity estimate (log intensity, higher = more binding, comparable within an allelic series)"
same,binding signal,ALX1 [14],"6.55 upbm affinity estimate (log intensity, higher = more binding, comparable within an allelic series)"
same,binding signal,ALX1 [15],"6.42 upbm affinity estimate (log intensity, higher = more binding, comparable within an allelic series)"
same,binding signal,ALX1 [16],"6.44 upbm affinity estimate (log intensity, higher = more binding, comparable within an allelic series)"
CATATTAA,binding signal,PAX4 [1],"11.8 upbm affinity estimate (log intensity, higher = more binding, comparable within an allelic series)"
same,binding signal,PAX4 [2],"12.1 upbm affinity estimate (log intensity, higher = more binding, comparable within an allelic series)"
same,binding signal,HOXB6 [3],"10 upbm affinity estimate (log intensity, higher = more binding, comparable within an allelic series)"
same,binding signal,ALX3 [17],"8.63 upbm affinity estimate (log intensity, higher = more binding, comparable within an allelic series)"
same,binding signal,PAX4 [4],"11.8 upbm affinity estimate (log intensity, higher = more binding, comparable within an allelic series)"
same,binding signal,PAX4 [5],"10.8 upbm affinity estimate (log intensity, higher = more binding, comparable within an allelic series)"
same,binding signal,PAX4 [6],"11 upbm affinity estimate (log intensity, higher = more binding, comparable within an allelic series)"
same,binding signal,PAX4 [7],"11 upbm affinity estimate (log intensity, higher = more binding, comparable within an allelic series)"
same,binding signal,ALX3 [18],"8.71 upbm affinity estimate (log intensity, higher = more binding, comparable within an allelic series)"
CCACATGG,binding signal,ALX4 [9],"8.13 upbm affinity estimate (log intensity, higher = more binding, comparable within an allelic series)"
same,binding signal,ALX4 [10],"8.32 upbm affinity estimate (log intensity, higher = more binding, comparable within an allelic series)"
same,binding signal,NKX2-6 [19],"9.61 upbm affinity estimate (log intensity, higher = more binding, comparable within an allelic series)"
same,binding signal,NKX2-6 [20],"9.23 upbm affinity estimate (log intensity, higher = more binding, comparable within an allelic series)"
GGTTATCA,binding signal,ALX4 [9],"9.51 upbm affinity estimate (log intensity, higher = more binding, comparable within an allelic series)"
same,binding signal,ALX4 [10],"9.1 upbm affinity estimate (log intensity, higher = more binding, comparable within an allelic series)"
AATTTATC,binding signal,ALX4 [9],"12 upbm affinity estimate (log intensity, higher = more binding, comparable within an allelic series)"
same,binding signal,ALX4 [10],"11.1 upbm affinity estimate (log intensity, higher = more binding, comparable within an allelic series)"
same,binding signal,HOXD13 [21],"11 upbm affinity estimate (log intensity, higher = more binding, comparable within an allelic series)"
same,binding signal,PROP1 [11],"9.59 upbm affinity estimate (log intensity, higher = more binding, comparable within an allelic series)"
same,binding signal,PROP1 [12],"9.17 upbm affinity estimate (log intensity, higher = more binding, comparable within an allelic series)"
same,binding signal,HOXD13 [22],"10.9 upbm affinity estimate (log intensity, higher = more binding, comparable within an allelic series)"
same,binding signal,PROP1 [13],"7.6 upbm affinity estimate (log intensity, higher = more binding, comparable within an allelic series)"
CACAGCTC,binding signal,ALX4 [9],"7.95 upbm affinity estimate (log intensity, higher = more binding, comparable within an allelic series)"
same,binding signal,ALX4 [10],"8.26 upbm affinity estimate (log intensity, higher = more binding, comparable within an allelic series)"
same,binding signal,PROP1 [11],"6.72 upbm affinity estimate (log intensity, higher = more binding, comparable within an allelic series)"
same,binding signal,PROP1 [12],"6.77 upbm affinity estimate (log intensity, higher = more binding, comparable within an allelic series)"
same,binding signal,PROP1 [13],"6.99 upbm affinity estimate (log intensity, higher = more binding, comparable within an allelic series)"
AATTAAAG,binding signal,ALX4 [9],"13.6 upbm affinity estimate (log intensity, higher = more binding, comparable within an allelic series)"
same,binding signal,ALX4 [10],"12.8 upbm affinity estimate (log intensity, higher = more binding, comparable within an allelic series)"
same,binding signal,ALX1 [14],"11.4 upbm affinity estimate (log intensity, higher = more binding, comparable within an allelic series)"
same,binding signal,ALX3 [17],"8.35 upbm affinity estimate (log intensity, higher = more binding, comparable within an allelic series)"
same,binding signal,ALX1 [15],"11 upbm affinity estimate (log intensity, higher = more binding, comparable within an allelic series)"
same,binding signal,ALX3 [23],"12.3 upbm affinity estimate (log intensity, higher = more binding, comparable within an allelic series)"
same,binding signal,PROP1 [11],"11.2 upbm affinity estimate (log intensity, higher = more binding, comparable within an allelic series)"
same,binding signal,HESX1,"8.69 upbm affinity estimate (log intensity, higher = more binding, comparable within an allelic series)"
same,binding signal,PROP1 [12],"10.9 upbm affinity estimate (log intensity, higher = more binding, comparable within an allelic series)"
same,binding signal,ALX3 [24],"10.3 upbm affinity estimate (log intensity, higher = more binding, comparable within an allelic series)"
same,binding signal,ALX3 [25],"9.9 upbm affinity estimate (log intensity, higher = more binding, comparable within an allelic series)"
same,binding signal,PROP1 [13],"7.55 upbm affinity estimate (log intensity, higher = more binding, comparable within an allelic series)"
same,binding signal,ALX3 [18],"8.43 upbm affinity estimate (log intensity, higher = more binding, comparable within an allelic series)"
ACTTACCG,binding signal,ALX4 [9],"9.9 upbm affinity estimate (log intensity, higher = more binding, comparable within an allelic series)"
same,binding signal,ALX4 [10],"9.28 upbm affinity estimate (log intensity, higher = more binding, comparable within an allelic series)"
AGGAGGCG,binding signal,ALX4 [9],"8.14 upbm affinity estimate (log intensity, higher = more binding, comparable within an allelic series)"
same,binding signal,ALX4 [10],"8.12 upbm affinity estimate (log intensity, higher = more binding, comparable within an allelic series)"
same,binding signal,MSX2 [26],"9.45 upbm affinity estimate (log intensity, higher = more binding, comparable within an allelic series)"
same,binding signal,MSX2 [27],"9.43 upbm affinity estimate (log intensity, higher = more binding, comparable within an allelic series)"
same,binding signal,MSX2 [28],"9.49 upbm affinity estimate (log intensity, higher = more binding, comparable within an allelic series)"
ACGGAGGC,binding signal,ALX4 [9],"8.04 upbm affinity estimate (log intensity, higher = more binding, comparable within an allelic series)"
same,binding signal,ALX4 [10],"8.29 upbm affinity estimate (log intensity, higher = more binding, comparable within an allelic series)"
same,binding signal,MSX2 [26],"9.59 upbm affinity estimate (log intensity, higher = more binding, comparable within an allelic series)"
same,binding signal,ALX3 [17],"7.76 upbm affinity estimate (log intensity, higher = more binding, comparable within an allelic series)"
same,binding signal,MSX2 [27],"9.53 upbm affinity estimate (log intensity, higher = more binding, comparable within an allelic series)"
same,binding signal,ALX3 [23],"7.71 upbm affinity estimate (log intensity, higher = more binding, comparable within an allelic series)"
same,binding signal,PROP1 [11],"6.67 upbm affinity estimate (log intensity, higher = more binding, comparable within an allelic series)"
same,binding signal,PROP1 [12],"6.65 upbm affinity estimate (log intensity, higher = more binding, comparable within an allelic series)"
same,binding signal,ALX3 [24],"7.84 upbm affinity estimate (log intensity, higher = more binding, comparable within an allelic series)"
same,binding signal,ALX3 [25],"7.82 upbm affinity estimate (log intensity, higher = more binding, comparable within an allelic series)"
same,binding signal,PROP1 [13],"6.49 upbm affinity estimate (log intensity, higher = more binding, comparable within an allelic series)"
same,binding signal,MSX2 [28],"9.52 upbm affinity estimate (log intensity, higher = more binding, comparable within an allelic series)"
same,binding signal,ALX3 [18],"7.76 upbm affinity estimate (log intensity, higher = more binding, comparable within an allelic series)"

# Reference: paper PMC11006913
